# Where “and” joins values, the source holds several entries; their conditions need not be identical. Identical values can stand only once. Inconclusive results are not listed. The list shows a part of the results. Calls of active or inactive are those of the source. Unless noted, calls follow the shape of the dose curve; as a rule, active = well fitted curve in the direction sought with a large enough effect; inconclusive = small, poorly fitted or top-dose-only effect, or another doubt; inactive = no such curve, though single readings can be large; an effect the other way counts as inactive or inconclusive.
# Columns and labels:
# [1] = qHTS Assay for Identification of Small Molecule Antagonists for Thrombopoietin (TPO) Signaling Pathway (AID 918); conditions: TPO-dependent cell signaling reporter, antagonist mode; also: potency is read from the fitted curve at half-maximal effect; nearly all actives have a fitted effect of over 60% in size
# Procedure, shortened: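 Luminescence read-out: GPIIb-promoter luciferase in Ba/F3 cells carrying human TPO receptor. Compounds added with 26 pM TPO (EC50), 24 hrs, 37 C, 5% CO2; cells deprived of IL-3 overnight beforehand. Inhibition of signal scored.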
# [2] = biological target: Tyrosyl-DNA phosphodiesterase 1 (Homo sapiens) (UniProt Q9NUW8); test: Confirmation Assay for Inhibitors of Tyrosyl-DNA Phosphodiesterase (TDP1) (AID 489007); conditions: recombinant human TDP1 enzymatic activity, dose-response; also: potency is read from the fitted curve at half-maximal effect; nearly all actives have a fitted effect of over 40% in size
# Procedure, shortened: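 AlphaScreen read-out: streptavidin donor and anti-FITC acceptor beads (10 ug/ml) bind intact substrate, so Tdp1 removal of tyrosine-FITC lowers signal. Enzyme 1 nM, substrate 15 nM, 5 min reaction at room temperature after 15 min compound preincubation.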
# [3] = biological target: Cytochrome P450 2D6 (Homo sapiens) (UniProt P10635); test: Cytochrome P450 family 2 subfamily D member 6 (CYP2D6) small molecule antagonists: luciferase biochemical (cell-free) qHTS assay (AID 1645840; active = well fitted curve in the direction sought with a large enough effect in the repeat runs; an effect the other way counts as inactive or inconclusive; also: nearly all actives have a fitted effect of over 55% in size; also: potency is read from the fitted curve at half-maximal effect); conditions: P450-Glo CYP2D6 enzyme, luciferin luminescence, 1 h; series mostly up to 57.4 µM
# Procedure, shortened: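 P450-Glo CYP2D6 system: proluciferin substrate converted by enzyme to luciferin, read by luminescence proportional to activity. Enzyme-substrate mix with compound 10 min at room temperature, then NADPH regeneration 1 h before detection reagent.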
# [4] = qHTS profiling of the MIPE4 collection as inhibitors of Plasmodium falciparum (3D7) proliferation (AID 743344; call rule not given here;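 also: scaled between DMSO vehicle wells and 0.29 µM artemisinin as full inhibition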); conditions: P. falciparum 3D7 in erythrocytes, SYBR Green DNA fluorescence, 72 h; at 5.51 µM (top of the series) unless noted
# Procedure, shortened: (§1)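 Parasite DNA was quantified by SYBR Green I fluorescence (ex 485, em 535 nm) after overnight lysis in saponin/Triton buffer at room temperature. Cultures at 0.3% parasitemia and 2.5% hematocrit were first exposed to compound for 72 h at 37 C; signals were normalised to artemisinin (0.29 uM) and vehicle wells.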
# [5] = qHTS profiling of the MIPE4 collection as inhibitors of Plasmodium falciparum (DD2) proliferation (AID 743345; call rule not given here); conditions: P. falciparum Dd2 in erythrocytes, SYBR Green DNA, 72 h; at 5.51 µM (top of the series) unless noted
# Procedure, shortened: as §1
# [6] = qHTS profiling of the MIPE4 collection as inhibitors of Plasmodium falciparum (DD2) proliferation (Rep 2) (AID 743346; call rule not given here); conditions: P. falciparum Dd2 in erythrocytes, SYBR Green DNA, 72 h; at 5.51 µM (top of the series) unless noted
# Procedure, shortened: as §1
# [7] = qHTS profiling of the MIPE4 collection as inhibitors of Plasmodium falciparum (HB3) proliferation (AID 743347; call rule not given here;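 also: plate controls were DMSO vehicle wells for no effect and artemisinin wells for full effect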); conditions: P. falciparum HB3 in erythrocytes, SYBR Green DNA, 72 h; at 5.51 µM (top of the series) unless noted
# Procedure, shortened: as §1
# [8] = Cell Viability - BJ (AID 421; calls by dose curve;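 also: potency is read from the fitted curve at half-maximal effect; cells exposed to compound for 40 hours at 37 °C before readout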); conditions: BJ fibroblast viability, qHTS
# Procedure, shortened: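 Quantitative HTS: ATP depletion in BJ cells after 40 hr compound exposure in complete culture medium, detected with CellTiter-Glo; AC50 from standard Hill fits.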
# [9] = Cell Viability - Hek293 (AID 427;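 active = compounds whose dose-response curve shows a full or clear partial loss of cell viability, called from curve shape rather than a numeric limit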;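 also: potency is read from the fitted curve at half-maximal effect; cells exposed to compound for 40 hours at 37 °C before reading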); conditions: qHTS
# Procedure, shortened: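 AC50 values derive from Hill-modelled concentration-response of ATP-based luminescence, normalized between DMSO-only and 100 uM tamoxifen controls. Cells were exposed in complete culture medium for 40 hr at 37 °C before detection.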
# [10] = Cell Viability - HepG2 (AID 433; calls by dose curve;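 also: potency is read from the fitted curve at half-maximal effect; potency for ATP loss meaning cytotoxicity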); conditions: qHTS
# Procedure, shortened: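 Cytotoxicity is scored as loss of intracellular ATP in HepG2 cells exposed to compounds for 40 h. Concentration-response curves, normalized to DMSO and 100 uM tamoxifen, give AC50 values.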
# [11] = Cell Viability - MRC5 (AID 434; calls by dose curve;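 also: potency is read from the fitted curve at half-maximal effect; cells exposed to compound for 40 hours at 37 °C; potency reflects cytotoxicity seen as loss of intracellular ATP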); conditions: MRC5 lung fibroblast viability, qHTS
# Procedure, shortened: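 AC50 values come from Hill-equation fits of intracellular ATP loss, measured by CellTiter-Glo luminescence. Normal lung fibroblasts (MRC5) had 40 hr compound treatment at 37 C, normalized between DMSO and 100 uM tamoxifen.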
# [12] = Cell Viability - SK-N-SH (AID 435; calls by dose curve;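 also: potency is read from the fitted curve at half-maximal effect; compound exposure lasted 40 h at 37 °C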); conditions: SK-N-SH neuroblastoma cell viability qHTS
# Procedure, shortened: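 Cells seeded at 1500 per well and incubated 5 hr at 37 °C. Compound added, then 40 hr at 37 °C. CellTiter-Glo added, 20 min at room temperature, luminescence read.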
# [13] = Cell Viability - N2a (AID 540); conditions: N2a mouse neuroblastoma cell viability; series mostly up to 92.2 µM;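 also: cells exposed to compound for 40 h at 37 °C; plate controls were DMSO alone for no effect and tamoxifen control for full effect; nearly all actives have a fitted effect of over 45% in size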
# Procedure, shortened: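 N2a mouse neuroblastoma, 1500 cells/well, 5 hr settle; compound 40 hr, 37 °C; CellTiter-Glo 20 min RT; luminescence; Hill-fit AC50.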
# [14] = Cell Viability - NIH 3T3 (AID 541); conditions: NIH 3T3 cell viability, qHTS; series mostly up to 92.2 µM;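 also: plate controls were DMSO alone for no effect and tamoxifen positive control for full effect; nearly all actives have a fitted effect of over 25% in size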
# Procedure, shortened: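 qHTS format; 40 hr compound exposure, 37 °C; CellTiter-Glo luminescence (cellular ATP) read-out after 20 min at RT. Decrease in ATP = cytotoxicity; AC50 from standard Hill fit.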
# [15] = Cell Viability - SH-SY5Y (AID 544); conditions: SH-SY5Y neuroblastoma cell viability; series mostly up to 92.2 µM;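 also: 0% = DMSO alone and -100% = 100 µM tamoxifen; nearly all actives have a fitted effect of over 55% in size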
# Procedure, shortened: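 SH-SY5Y, 1500 cells/well, 5 hr pre-incubation 37 °C; cpd 40 hr 37 °C; CellTiter-Glo 20 min RT; luminescence (ATP) read. qHTS concentration-response, Hill fit → AC50. Tamoxifen, doxorubicin as positive controls.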
# [16] = Cell Viability - Renal Proximal Tubule (AID 545); conditions: renal proximal tubule cells viability, primary cells of rat origin; series mostly up to 91.7 µM;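 also: 0% = DMSO only and -100% = 100 µM tamoxifen; nearly all actives have a fitted effect of over 40% in size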
# Procedure, shortened: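 Cytotoxicity is scored as a concentration-dependent drop in cellular ATP in primary rat renal proximal tubule cells exposed for 40 hr. AC50 derives from Hill modelling.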
# [17] = biological target: Vitamin D3 receptor (Homo sapiens) (UniProt P11473); test: qHTS for Inhibitors of the vitamin D receptor (VDR): Hit Validation using a Beta-Lactamase Assay (AID 602202); conditions: VDR beta-lactamase reporter cells, FRET ratio, cells co-treated with VDR agonist LG190178; series mostly up to 46.1 µM; also: potency is read from the fitted curve at half-maximal effect
# Procedure, shortened: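 Beta-lactamase reporter read-out (447 nm emission of cleaved FRET substrate, 2 h) after 18 h compound exposure of HEK293 cells carrying a VDR-GAL4 fusion and UAS reporter, stimulated with LG190178.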
# [18] = biological target: Rap guanine nucleotide exchange factor 3 (Homo sapiens) (UniProt O95398); test: Confirmatory qHTS for antagonist of cAMP-regulated guanine nucleotide exchange factor 3 (EPAC1) (AID 1645880); conditions: EPAC1 Rap1B-BODIPY-GDP exchange, fluorescence; series mostly up to 115 µM;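 also: plate controls were DMSO only for no effect and full effect of the ATA control for full effect; nearly all actives have a fitted effect of over 55% in size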
# Procedure, shortened: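 Released BODIPY-GDP fluoresces less than Rap1-bound BODIPY-GDP; the signal is followed at 480/540 nm at 5-min intervals over 30 min, after 5 min at room temperature. Reactions contain 100 nM EPAC1, 250 nM RAP1B-BODIPY-GDP and 50 uM GDP; results are normalized to ATA and DMSO.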
# [19] = biological target: Rap guanine nucleotide exchange factor 3 (Homo sapiens) (UniProt O95398); test: Confirmatory qHTS for agonist of cAMP-regulated guanine nucleotide exchange factor 3 (EPAC1) (AID 1645881); conditions: EPAC1 Rap1B BODIPY-GDP exchange fluorescence; series mostly up to 154 µM;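 also: EPAC1 catalysed release of BODIPY-GDP from Rap1B seen as fluorescence loss; 100% = effect of cAMP agonist control; nearly all actives have a fitted effect of over 75% in size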
# [20] = biological target: Rap guanine nucleotide exchange factor 4 (Homo sapiens) (UniProt Q8WZA2); test: Confirmatory qHTS for agonist of cAMP-regulated guanine nucleotide exchange factor 4 (EPAC2) (AID 1645884); conditions: EPAC2 GEF activity, Rap1B-BODIPY-GDP fluorescence; series mostly up to 154 µM;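 also: nucleotide exchange releases bodipy-GDP from Rap1 and this lowers its fluorescence; % is scaled to controls: 0 for no effect and ±100 for the full control effect; nearly all actives have a fitted effect of over 65% in size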
# Rap guanine nucleotide exchange factor 4 (Homo sapiens), sequence (Q8WZA2 whole entry, looked up): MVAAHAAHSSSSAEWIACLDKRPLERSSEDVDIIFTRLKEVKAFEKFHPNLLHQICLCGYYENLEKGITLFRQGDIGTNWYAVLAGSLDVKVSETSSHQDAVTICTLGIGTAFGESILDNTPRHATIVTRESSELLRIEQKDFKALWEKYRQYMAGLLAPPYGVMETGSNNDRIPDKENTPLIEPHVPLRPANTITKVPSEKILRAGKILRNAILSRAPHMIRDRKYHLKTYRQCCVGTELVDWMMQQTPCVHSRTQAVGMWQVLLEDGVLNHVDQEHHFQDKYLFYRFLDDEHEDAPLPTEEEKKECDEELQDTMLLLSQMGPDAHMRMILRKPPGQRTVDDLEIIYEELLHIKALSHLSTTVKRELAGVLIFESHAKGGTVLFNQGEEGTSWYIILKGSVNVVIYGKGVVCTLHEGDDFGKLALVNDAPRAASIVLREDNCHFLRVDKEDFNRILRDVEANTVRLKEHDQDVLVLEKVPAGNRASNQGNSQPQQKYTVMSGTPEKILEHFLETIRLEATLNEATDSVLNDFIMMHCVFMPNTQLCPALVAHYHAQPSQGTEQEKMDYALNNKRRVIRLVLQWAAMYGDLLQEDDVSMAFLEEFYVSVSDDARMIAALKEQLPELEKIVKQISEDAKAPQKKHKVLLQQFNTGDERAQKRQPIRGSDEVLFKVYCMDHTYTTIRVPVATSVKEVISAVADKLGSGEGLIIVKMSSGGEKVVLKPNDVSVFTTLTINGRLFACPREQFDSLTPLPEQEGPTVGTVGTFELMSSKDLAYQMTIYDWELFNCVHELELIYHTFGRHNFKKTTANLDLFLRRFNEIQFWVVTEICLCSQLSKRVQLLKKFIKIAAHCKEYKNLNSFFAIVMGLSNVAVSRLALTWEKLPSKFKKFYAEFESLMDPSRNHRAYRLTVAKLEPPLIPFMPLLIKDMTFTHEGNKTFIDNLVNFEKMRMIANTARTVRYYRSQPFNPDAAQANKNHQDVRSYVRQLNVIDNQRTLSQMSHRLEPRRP
# Rap guanine nucleotide exchange factor 3 (Homo sapiens), sequence (O95398 whole entry, looked up): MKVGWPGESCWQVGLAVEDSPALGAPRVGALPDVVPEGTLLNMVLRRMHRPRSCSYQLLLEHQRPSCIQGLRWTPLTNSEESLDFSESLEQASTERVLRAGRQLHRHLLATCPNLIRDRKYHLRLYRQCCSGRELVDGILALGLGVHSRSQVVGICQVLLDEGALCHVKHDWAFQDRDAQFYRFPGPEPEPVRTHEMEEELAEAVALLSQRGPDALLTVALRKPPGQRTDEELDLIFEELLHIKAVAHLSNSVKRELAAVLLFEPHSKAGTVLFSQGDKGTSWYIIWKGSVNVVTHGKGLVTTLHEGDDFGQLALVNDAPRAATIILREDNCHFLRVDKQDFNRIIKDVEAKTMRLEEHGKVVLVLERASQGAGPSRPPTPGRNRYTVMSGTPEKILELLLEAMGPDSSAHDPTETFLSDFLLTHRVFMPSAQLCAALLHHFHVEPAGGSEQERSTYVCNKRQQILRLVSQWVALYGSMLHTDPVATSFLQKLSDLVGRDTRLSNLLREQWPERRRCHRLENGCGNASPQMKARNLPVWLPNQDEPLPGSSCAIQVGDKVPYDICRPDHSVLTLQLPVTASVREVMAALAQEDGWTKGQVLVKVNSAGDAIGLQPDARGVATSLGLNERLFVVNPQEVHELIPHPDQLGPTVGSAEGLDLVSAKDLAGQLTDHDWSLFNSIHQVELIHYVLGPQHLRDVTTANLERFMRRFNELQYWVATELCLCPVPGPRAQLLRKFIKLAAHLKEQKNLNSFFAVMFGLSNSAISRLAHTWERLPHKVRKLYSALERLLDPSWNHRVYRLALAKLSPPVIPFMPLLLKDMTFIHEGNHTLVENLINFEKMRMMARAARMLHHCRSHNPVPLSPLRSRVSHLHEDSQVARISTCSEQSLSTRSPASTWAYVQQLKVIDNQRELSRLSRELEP
# Vitamin D3 receptor (Homo sapiens), sequence (P11473 whole entry, looked up, the tested form may be a part): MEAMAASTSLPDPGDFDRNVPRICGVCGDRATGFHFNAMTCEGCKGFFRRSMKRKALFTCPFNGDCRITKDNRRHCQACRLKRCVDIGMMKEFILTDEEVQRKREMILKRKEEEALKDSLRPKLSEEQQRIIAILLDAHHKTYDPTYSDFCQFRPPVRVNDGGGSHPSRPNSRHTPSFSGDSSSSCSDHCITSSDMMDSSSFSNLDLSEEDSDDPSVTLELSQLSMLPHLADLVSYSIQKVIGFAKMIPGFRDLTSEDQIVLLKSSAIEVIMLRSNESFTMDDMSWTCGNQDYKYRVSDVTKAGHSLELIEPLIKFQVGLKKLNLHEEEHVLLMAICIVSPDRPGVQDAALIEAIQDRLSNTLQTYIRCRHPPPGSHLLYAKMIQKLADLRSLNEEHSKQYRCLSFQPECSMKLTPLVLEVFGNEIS
# Tyrosyl-DNA phosphodiesterase 1 (Homo sapiens), sequence (Q9NUW8 whole entry, looked up): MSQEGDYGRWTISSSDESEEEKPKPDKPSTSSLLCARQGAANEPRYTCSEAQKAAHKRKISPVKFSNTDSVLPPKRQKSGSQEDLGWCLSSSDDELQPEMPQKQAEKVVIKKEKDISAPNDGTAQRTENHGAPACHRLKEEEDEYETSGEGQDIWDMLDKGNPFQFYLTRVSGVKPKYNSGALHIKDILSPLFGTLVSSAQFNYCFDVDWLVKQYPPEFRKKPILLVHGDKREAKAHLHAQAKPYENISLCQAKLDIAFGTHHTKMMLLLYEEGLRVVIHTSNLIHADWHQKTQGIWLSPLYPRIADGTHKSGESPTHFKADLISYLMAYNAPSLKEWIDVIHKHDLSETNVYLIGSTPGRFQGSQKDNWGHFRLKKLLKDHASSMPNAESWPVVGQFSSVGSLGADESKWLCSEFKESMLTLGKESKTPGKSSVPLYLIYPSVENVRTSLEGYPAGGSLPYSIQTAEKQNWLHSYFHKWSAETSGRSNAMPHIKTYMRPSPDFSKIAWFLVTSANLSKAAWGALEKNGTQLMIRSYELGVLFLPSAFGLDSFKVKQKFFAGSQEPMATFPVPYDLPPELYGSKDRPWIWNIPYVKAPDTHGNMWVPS
# Cytochrome P450 2D6 (Homo sapiens), sequence (P10635 whole entry, looked up): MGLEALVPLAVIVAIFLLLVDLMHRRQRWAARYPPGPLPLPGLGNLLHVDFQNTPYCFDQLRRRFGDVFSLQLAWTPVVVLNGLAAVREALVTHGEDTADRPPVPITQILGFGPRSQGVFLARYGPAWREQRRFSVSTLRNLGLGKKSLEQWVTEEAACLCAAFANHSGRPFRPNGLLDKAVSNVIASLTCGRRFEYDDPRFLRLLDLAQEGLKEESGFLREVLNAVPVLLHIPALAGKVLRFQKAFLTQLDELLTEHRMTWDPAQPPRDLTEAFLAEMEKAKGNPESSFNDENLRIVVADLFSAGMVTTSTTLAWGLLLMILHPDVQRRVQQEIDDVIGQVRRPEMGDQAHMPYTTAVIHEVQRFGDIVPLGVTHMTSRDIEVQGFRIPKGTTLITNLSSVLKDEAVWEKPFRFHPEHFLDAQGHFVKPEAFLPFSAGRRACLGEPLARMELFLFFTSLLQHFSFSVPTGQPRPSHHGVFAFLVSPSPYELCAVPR
smiles,measurement,setting,value
CCN(CC)CCC[C@H](C)Nc1c2ccc(Cl)cc2nc2ccc(OC)cc12,Potency,[1],10 µM (active)
CN(C)[C@H]1C(=O)C(C(=O)NCN2CCCC2)=C(O)[C@]2(O)C(=O)C3=C(O)c4c(O)cccc4[C@@](C)(O)[C@H]3C[C@@H]12,Potency,[2],8.91 µM (active)
Cc1ccc(Cn2c(C)c3cnn(CC(=O)NCc4ccccc4)c(=O)c3c2C)cc1,Potency,[3],9.52 µM (active)
CC1CC2C3CCC4=CC(=O)C=C[C@@]4(C)[C@]3(F)C(O)C[C@]2(C)[C@]1(O)C(=O)CO (some centres not stated),"parasite growth, % of DMSO control",[4],31.9% [at 28.5 µM]
same,"parasite growth remaining, % of DMSO control (lower = more inhibition)",[5],90.9% [at 28.5 µM]
same,"parasite growth, % of control (lower = inhibition)",[6],44.9% [at 28.5 µM]
same,"growth, % of control",[7],11.4% [at 28.5 µM]
CO/N=C(/C(=O)NC1C(=O)N2C(C(=O)O)=C(CSc3nc(=O)c(O)nn3C)CSC12)c1csc(N)n1 (configuration not stated),Potency,[2],1.78 µM (active) and 12.6 µM (active)
CCOC(=O)c1ccc(NC(=O)CSc2nc3c([nH]c4ccccc43)c(=O)n2C)cc1,Potency,[3],inactive
CN(C)CCOC(c1ccccc1)c1ccccc1 (tested in a mixture with another compound),Potency,[8],> 92 µM (inactive)
same,Potency,[9],> 92 µM (inactive)
same,Potency,[10],> 92 µM (inactive)
same,Potency,[11],> 92 µM (inactive)
same,Potency,[12],> 92 µM (inactive)
same,outcome,[13],inactive
same,outcome,[14],inactive
same,outcome,[15],inactive
same,outcome,[16],inactive
COc1ccccc1-c1cc(C(F)(F)F)nc(S(=O)(=O)CCCC(=O)Nc2ccc(F)cc2F)n1,Potency,[17],18.4 µM (active)
CCOc1ccc(NC(=O)c2c(NC(=O)Cc3ccccc3)sc3c2CCC(C)C3)cc1 (configuration not stated),Potency,[17],inactive
CC(=O)OC1CCC23CC1(C)CCC2C(C)(C)CC3OC(C)=O (configuration not stated),Potency,[18],inactive
same,Potency,[19],inactive
same,Potency,[20],inactive
CCCCOc1ccc(CN2C(=O)C(=O)c3cc(Br)cc(C)c32)cc1OC,Potency,[17],inactive
COc1cccc(Nc2ncc3ncc(=O)n(Cc4cccs4)c3n2)c1,Potency,[18],inactive
same,Potency,[19],inactive
same,Potency,[20],inactive

# Source: PubChem BioAssay (NCATS)
